High-throughput results as filed in PubChem BioAssay.
NPC1 prom act – NPC1 promoter activation. Potency, µM (titrated, usually from 9.22 µM), for inactives: at the highest dose activation, actives largely listed as activators. AID 485313. 320,000 compounds, 2.4% hits. Huh7 NPC1 promoter luciferase reporter, 24 h; further: % of control where 0% means no effect; nearly all actives have a fitted effect of over 60% in size
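Quantitative HTS used a cell-based reporter: Huh7 cells stably bearing the NPC1 promoter upstream of luciferase were treated with compounds for 24 h, and promoter activation was read as luminescence.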
p53 reactivation – re-activators of mutant p53. H1299 p53-A138V BP100-luciferase reporter, luminescence, 24 h. Potency, µM (highest dose often 92.2 µM), for the others: at the highest dose activity change, positive = activation, usual class: activators. 320,000 compounds, 0.063% hits. AID 504706; further: % of control where 0% means no effect; nearly all actives have a fitted effect of over 45% in size
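p53-null H1299 cells stably carrying temperature-sensitive p53-A138V and a BP100-luciferase reporter were pinned with compounds (4-point, 1:5 series) and held 24 hrs at 37 deg C. Luminescence was read 10 min after detection reagent.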
Rab9 promoter act – activators of Rab9 promoter; Huh7 Rab9 promoter-luciferase reporter, luminescence, 24 h; AID 485297; Potency, µM (titrated, usually from 9.22 µM), inactives show at the top dose activation, negative = inhibition, most hits filed as activators; 320,000 compounds, 2.8% hits; further: % of control where 0% means no effect; nearly all actives have a fitted effect of over 60% in size
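Quantitative HTS format; Huh7 Rab9-luciferase reporter cells (1500/well) receive compound 2 h post-plating, incubate 24 h at 37 °C, then get luciferase reagent for 10 min before luminescence reading.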
FLuc counter – firefly luciferase modulation, counter-screen for miR-21 project; Potency, µM (highest dose often 57.5 µM), without a hit: at the highest dose activity change, negative = inhibition, actives largely listed as inhibitors; P08659; AID 588342; purified FLuc, Km substrates, luminescence inhibition; 360,000 compounds, 6.9% hits;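 further: plate controls were vehicle for no effect and reference inhibitor for full effect; nearly all actives have a fitted effect of over 55% in size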
Target sequence (P08659 whole entry, looked up): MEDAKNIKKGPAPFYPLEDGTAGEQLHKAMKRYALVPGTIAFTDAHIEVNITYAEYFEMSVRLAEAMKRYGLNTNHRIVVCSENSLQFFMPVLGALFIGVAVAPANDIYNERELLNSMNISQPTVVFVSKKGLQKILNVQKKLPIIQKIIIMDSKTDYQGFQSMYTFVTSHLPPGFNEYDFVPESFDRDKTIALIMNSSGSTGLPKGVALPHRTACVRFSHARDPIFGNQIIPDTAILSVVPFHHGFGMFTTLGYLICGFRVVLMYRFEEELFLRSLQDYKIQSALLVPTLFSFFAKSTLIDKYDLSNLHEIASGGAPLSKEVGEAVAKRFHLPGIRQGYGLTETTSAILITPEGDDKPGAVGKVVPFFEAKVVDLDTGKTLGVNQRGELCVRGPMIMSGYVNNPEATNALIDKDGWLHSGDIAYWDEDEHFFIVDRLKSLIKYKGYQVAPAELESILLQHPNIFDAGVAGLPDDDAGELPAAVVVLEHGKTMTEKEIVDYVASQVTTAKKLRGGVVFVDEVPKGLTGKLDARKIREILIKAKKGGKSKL
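Purified P. pyralis luciferase, 10 nM final, with Km-level 10 uM D-luciferin and 10 uM ATP in 50 mM Tris acetate pH 7.5, 10 mM Mg acetate, 0.01% Tween-20, 0.05% BSA; 6-point qHTS titration about 60 µM downward; luminescence read.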
ELG1 genotoxic – genotoxicity induction in ELG1-luciferase HEK293T cells. 330,000 compounds, 1.3% hits. Potency, µM (doses to about 46 µM), without a hit: top-dose activity change, positive = activation, most hits filed as activators. AID 504466. HEK293T ELG1-luciferase reporter, luminescence, 16 h; further: % of control where 0% means no effect; nearly all actives have a fitted effect of over 60% in size
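Cells (2,000/well) expressing the ELG1-luciferase fusion are dosed by pin tool and kept 16 hr at 37 °C, 5% CO2. Signal comes from ONE-Glo luciferase reagent after 30 min at room temperature.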
SMN2 splice enh – increases expression of the SMN2 splice variant | AID 1458 | 210,000 compounds, 2.8% hits | HEK293 SMN2-luciferase splicing reporter, luminescence, 30-36 h | Potency, µM (titrated, usually from 46.1 µM), without a hit: at the highest dose activity change, positive = activation, hits mostly activators; further: % of control where 0% means no effect; nearly all actives have a fitted effect of over 55% in size
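HEK293 cells carry an SMN2 […]–luciferase reporter in which exon 7 inclusion puts luciferase in frame. Cells were plated 10-12 h before compound addition, then incubated 30-36 h at 37C. ONE-Glo luminescence was read; sodium butyrate at 4.5 mM final served as control.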
Numbers without * were called inactive; ? = inconclusive; . = no result given; [ ] = remark or other dose. In the library only some 7.4% were active in any assay of this set; here they are far more common. The call rests on the fitted dose curve; in most records, active means well fitted curve in the direction sought with a large enough effect; inconclusive means small, poorly fitted or top-dose-only effect, or another doubt; inactive means no such curve, though single readings can be large; an effect the other way counts as inactive or inconclusive. Potency means the concentration at half of the fitted maximal effect.

SMILES	NPC1 prom act	p53 reactivation	Rab9 promoter act	FLuc counter	ELG1 genotoxic	SMN2 splice enh
COc1cccc(/C=N/N2CCN(c3ccccc3OC)CC2)c1	?	?	3.2µM*	12µM*	16µM*	13µM*
CCC(C)c1ccc(NC(=O)Nc2cnccn2)cc1 (centres undefined)	-6%	-3%	?	6.7µM*	?	.
COc1cc(N/N=C(\C)c2ccc(O)c(C)c2)nc(-c2ccccc2)n1	-6%	4%	-12%	15µM*	-7%	.
O=C1CC(c2nc3ccccc3[nH]2)CN1c1ccccc1 (centres undefined)	3%	-5%	2%	0%	-5%	-4%
COc1ccc(S(=O)(=O)N2c3ccc(Cl)cc3[C@](O)(c3ccccc3Cl)[C@@H]2C(=O)N2CCC[C@H]2C(N)=O)cc1OC	.	.	.	.	.	-3%
CSCc1ccc(C(=O)NCc2ccccc2)cc1	9%	27%	-3%	27µM*	3%	16%
Cc1ccnc(NS(=O)(=O)c2ccc(NC(=O)/C=C/c3ccccc3)cc2)n1	0%	0%	-4%	?	0%	.
CNc1sc(C(=O)c2ccccc2F)c(N)c1-c1nc2ccccc2s1	4µM*	?	4.5µM*	8.5µM*	?	?
Cc1ccccc1S(=O)Cc1ccc(C(=O)NC2CCCCCC2)o1 (centres undefined)	.	.	.	-2%	.	-15%
C=CCn1c(SCC(=O)N(CC)C2CCS(=O)(=O)C2)nc2cc(C(=O)O)ccc2c1=O (centres undefined)	0%	1%	-4%	7%	-4%	.
CCC1CCCCN1C(=O)CCCOc1ccccc1 (centres undefined)	?	?	?	19µM*	13µM*	-2%
O=C(c1cc(C2CC2)nn1-c1ccccc1)N1CCN(S(=O)(=O)c2ccccc2)CC1	-5%	9%	4%	-2%	-8%	.
CC(C)Cn1c(=O)c2ccccc2n2c(CCC(=O)N3CCN(c4ccccc4)CC3)nnc12	.	.	.	-2%	.	-13%
COCCCNC(=O)CSc1nc2cc3c(cc2c(=O)n1CCCC(=O)NCc1ccc2c(c1)OCO2)OCO3	.	.	.	4%	.	.
N#Cc1ccccc1-c1csc(N2CCC(C(N)=O)CC2)n1	.	.	.	-19%	.	.
COc1cc(NC(=O)c2ccc3c(c2)OCO3)ccc1NC(=O)C(C)C	18%	-1%	4%	15µM*	9%	-19%
CCCC(=O)Nc1ccc2nn(-c3ccc(OC)cc3)nc2c1	?	.	2µM*	5.4µM*	?	.
O=C(N/N=C/c1ccco1)c1cc(-c2ccccc2)nc2ccccc12	13%	1%	0%	21µM*	-4%	.
COc1ccc(CCC(=O)NC2CC(=O)N(c3ccc(OC)cc3)C2)cc1 (centres undefined)	.	.	.	-5%	.	.
Cc1cc2c(cc1NC(=O)c1ccc(C(C)(C)C)cc1)n(C)c(=O)c(=O)n2C	.	.	.	2%	.	.
Cc1cc(C)cc(NC(=O)Nc2ccc(-n3ccc(C(F)(F)F)n3)cc2)c1	?	2%	2%	-11%	-10%	.
Cc1cc(C)c(Cn2c3ccccc3c3cnn(CC(=O)N4CCCCC4)c(=O)c32)c(C)c1	.	.	.	-11%	.	2%
N=C1C2=C3Sc4ccccc4N3CCCC2=NN1c1cccc(S(=O)(=O)O)c1	-4%	-2%	-2%	19µM*	-1%	.
Cc1cc(C(=O)Nc2nc(C)c(C(=O)N(C)C)s2)ccc1[N+](=O)[O-]	0.35µM*	?	0.45µM*	4.3µM*	2.6µM*	1.8µM*
COc1cc(NC(=O)c2ccc(C(=O)Nc3cc(OC)c(Cl)cc3OC)cc2)c(OC)cc1Cl	.	.	.	0%	.	-5%
CCSc1nnc(NC(=O)Cc2ccc(OC)cc2)s1	1%	6%	10%	0%	0%	-6%
CC1=C(C(=O)O)N2C(=O)[C@@H](NC(=O)[C@@H](N)c3ccc(O)cc3)[C@@H]2SC1	.	.	.	.	.	5%[20.6 µM]
CCCCS/C(N)=N/N=C/c1cc(C)ccc1O	18%	25%	5%	17µM*	?	15%
COc1ccccc1NC(=O)Nc1nc(CC(=O)NCc2cccnc2)cs1	-4%	-2%	1%	?	0%	.
